# Where “and” joins values, the source holds several entries; their conditions need not be identical. Equal values may be shown once. Results filed as inconclusive are left out. Entries that show only a call come without a potency. Calls of active or inactive are those of the source. Calls follow the shape of the dose curve; as a rule, active = well fitted curve in either direction with a large enough effect; inconclusive = small, poorly fitted or top-dose-only effect; inactive = no such curve, though single readings can be large or run the other way.
# Molecular target: Lysosomal alpha-glucosidase (Homo sapiens) (UniProt P10253)
# Assay: Confirmation of Inhibitors and Activators of Human alpha-Glucosidase From Spleen Homogenate;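 as to potency: fluorescence of 4-methylumbelliferone released from a fluorogenic glucopyranoside substrate at pH 5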
# Conditions: alpha-glucosidase enzyme activity; series mostly up to 60.5 µM
# How it was run: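 Compounds titrated against spleen-homogenate alpha-glucosidase, pH 5.0, 1 mM 4-MU-glucoside substrate, 37 C for 40 min. Fluorescence after pH 10 stop, normalised to no-enzyme and enzyme controls; Hill-equation AC50.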
# Potency is read from the fitted curve at half-maximal effect.
row,Structure (SMILES),Potency
1,CC1CCc2c(nc3ncnn3c2N2CCN(c3ccccc3F)CC2)C1 (centres undefined),inactive
2,N#Cc1cccc(S(=O)(=O)N2CCOCC2)c1,inactive
3,Cc1cc(C)c(C(=O)Cn2cnc3cc([N+](=O)[O-])ccc3c2=O)cc1C,inactive
4,CC(=O)c1ccc(N2CCN(S(=O)(=O)c3ccc4c(c3)CCC(=O)N4)CC2)cc1,inactive
5,CCCN1CNc2c(c(=O)[nH]c(=S)n2CCc2ccc(OC)c(OC)c2)C1,11.2 µM (active) and 15.8 µM (active)
6,CCSc1nc(=S)n(CC)c(C)c1C(C)=O,inactive
7,CCCN1CNc2c(c(=O)[nH]c(=S)n2CCc2ccc(OCC)c(OCC)c2)C1,25.1 µM (active)
8,O=S(=O)(c1cccc(Cl)c1)N1CCOCC1,inactive
9,Cn1c(-c2ccco2)nc2cc3ccccc3cc21,inactive
10,O=C(O)Cn1nnnc1SCC(=O)Nc1ccc(OC(F)(F)F)cc1,inactive
11,O=S(=O)(c1ccccc1)N1CCN(c2ccccc2)CC1,inactive
12,Cc1sc(-c2cc3ccccc3oc2=O)nc1-c1ccccc1,inactive
13,Cc1nnc(SCC(=O)Nc2ccc3c(c2)COC3=O)n1-c1ccccc1,inactive
14,Cn1cnc2c(NCc3ccccc3)nc(NCCO)nc21,inactive
15,Cc1ccc(S(=O)(=O)NC(=O)NN2CCCCCC2)cc1,inactive
16,Cc1ccc2c(=O)c3ccccc3n(CCCN)c2c1C,inactive
17,C=CCn1c2ccccc2c2nnc(SCC(=O)NC(C(=O)OC)C(C)C)nc21 (centres undefined),inactive
18,Cc1ccc(N=Nc2c(N)nn(-c3ccccc3)c2N)cc1,inactive
19,NC(=S)NN=C1c2cc(S(=O)(=O)N3CCOCC3)ccc2-c2ccc(S(=O)(=O)N3CCOCC3)cc21,inactive

# Reference: PubChem BioAssay AID2113 (National Center for Advancing Translational Sciences (NCATS), 2009)
